# Measured values from PubChem BioAssay.
# Values without a mark were called inactive. How the calls were made is not given here.
# Molecular target: Pantothenate synthetase (Mycobacterium tuberculosis (strain ATCC 25618 / H37Rv)) (UniProt P9WIL5)
# Experiment: Recombinant Mtb pantothenate synthetase (PanC) inhibitors, coupled enzyme, confirmatory (AID 375);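 further: 0% = full reaction with vehicle and 100% = no enzyme background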
# Settings: coupled enzyme assay; at 10 µM, stronger effect = higher value
# Pantothenate synthetase (Mycobacterium tuberculosis (strain ATCC 25618 / H37Rv)), sequence (P9WIL5 whole entry, looked up): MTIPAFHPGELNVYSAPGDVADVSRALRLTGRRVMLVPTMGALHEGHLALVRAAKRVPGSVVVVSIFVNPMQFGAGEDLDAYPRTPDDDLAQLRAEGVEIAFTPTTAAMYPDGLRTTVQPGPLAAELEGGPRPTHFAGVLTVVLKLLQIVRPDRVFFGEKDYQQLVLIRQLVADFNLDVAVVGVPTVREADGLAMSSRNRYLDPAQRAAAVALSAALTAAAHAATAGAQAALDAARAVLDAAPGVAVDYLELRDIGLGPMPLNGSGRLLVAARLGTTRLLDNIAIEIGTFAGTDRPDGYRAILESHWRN
row,SMILES,inhibition
1,COc1ccccc1-n1c(SCC(=O)NC(C)(C)C)nnc1-c1ccco1,0%
2,O=c1cc(-c2ccco2)oc2ccc(Cl)cc12,1%
3,CCCCn1c(SCc2ccc(Cl)cc2)nc2c1c(=O)[nH]c(=O)n2C,6%
4,O=C(Nc1cccnc1)Nc1ccc2c(c1)OCO2,0%
5,CN(C)C(=O)N1CCN(C(=O)c2ccco2)CC1,0%
6,C=CCn1cnc2c(NCc3ccccc3)ncnc21,4%
7,Cc1ccc(C(=O)CSc2nnc(-c3cccnc3)n2N)cc1,5%
8,Cn1c(=O)oc2cc(S(=O)(=O)N3CCCC(C(=O)NCC4COc5ccccc5O4)C3)ccc21 (stereo not given),0%
9,CC(=O)N(c1ccc(Br)cc1)C1C=CS(=O)(=O)C1 (stereo not given),2%
10,CCOC(=O)c1sc(NC(=O)C2CC=CCC2C(=O)O)nc1C (stereo not given),3%
11,CCOc1ccc(-c2c(C#N)c(N)nc3c2c(=O)n(C)c(=O)n3C)cc1OC,6%
12,O=C(CSc1nc2cc(S(=O)(=O)N3CCOCC3)ccc2o1)NC1CCCc2ccccc21 (stereo not given),0%
13,CCOc1ccccc1C(=O)Nc1cc(=O)n(C)c(=O)n1C,10%
14,COc1ccc(NC(=O)NCCN2C(=O)C3C4C=CC(C4)C3C2=O)cc1 (stereo not given),1%
15,COc1ccc2c(c1)C1(Nc3ccccc3-c3nc4ccccc4n31)C(=O)N2 (stereo not given),0%
16,Cc1nc2sc(C(c3cccs3)N3CCOCC3)c(O)n2n1 (stereo not given),0%
17,Cc1cccc2c1nc(-c1ccccc1)n1cnnc21,0%
18,CN(C)CCCN1c2ccccc2Sc2ccccc21,0%
19,COCCN(CC(=O)NCc1ccccc1)C(=O)CCC(=O)Nc1ccccn1,0%
20,COc1ccccc1NC(=O)Cc1noc(CSc2cc(C)c3ccccc3n2)n1,0%

row,SMILES,inhibition
1,CCCn1c(=NC(C)=O)c(C#N)cc2c(=O)n3cccc(C)c3nc21,0%
2,CCCC(NC(=O)c1ccccc1)c1nc2ccccc2n1Cc1ccc(C(=O)OC)o1 (stereo not given),0%
3,COc1ccc(NC(=O)C2CCCCN2S(=O)(=O)c2ccc(F)cc2)cc1 (stereo not given),0%
4,Cc1cc(C)cc(-n2nnc(C(=O)NCc3ccc4c(c3)OCO4)c2N)c1,0%
5,COc1ccc(Oc2nc(Oc3ccc(OC)cc3)nc(Oc3ccc(OC)cc3)n2)cc1,0%
6,CCOC(=O)c1ccccc1NC(=O)c1c(O)c2ccccc2n(CC)c1=O,0%
7,COc1ccc(C)cc1NC(=O)CNC(=O)Cn1ccc2ccccc2c1=O,5%
8,Cc1ccc(S(=O)(=O)NC(C(=O)OCC(=O)NC2CCS(=O)(=O)C2)C(C)C)cc1 (stereo not given),0%
9,CC(C)N(C=O)C1(C(=O)NC2CCCCC2)CCCCC1,4%
10,CCOC(=O)N1CCN(C(c2ccc(Cl)cc2)c2sc3nc(C)nn3c2O)CC1 (stereo not given),0%
11,CCOc1ccccc1NC(=O)C1CCCN(C(=O)NCc2ccccc2)C1 (stereo not given),8%
12,C=CCN1C(=O)C2(c3ccccc31)C1CCCC=C1C(C#N)=C(N)C2(C#N)C#N (stereo not given),0%
13,Cc1ccc(-n2c(SCC3CCCCO3)nnc2-c2ccco2)cc1 (stereo not given),6%
14,CCN(CCCNC(=O)c1cn(CC)c2ccc(S(=O)(=O)N(C)C)cc2c1=O)c1cccc(C)c1,7%
15,CC(C)CCNC(=O)NC(=O)CSc1nnc(-c2ccccc2F)n1N,0%
16,COc1ccc(C(=O)Nc2ccccc2C(=O)NCCN2CCOCC2)cc1,0%
17,CCCN1C2=C(C(=O)CCC2)C(c2ccc(O)c(Br)c2)C2=C1CCCC2=O,0%
18,Cc1nnc(NC(=O)Nc2cccc(Cl)c2)s1,0%
19,COc1cccc(/C=N/n2cnnc2)c1OCc1ccccc1,0%
20,CC(C)(C)NC(=O)Cn1nnnc1-c1nonc1N,4%
